Source: PubChem
The list is not random: actives were taken first. Their share in the collection is about 3%.
ClpP mod: qHTS Assay for Activators of ClpP; 340,000 tested, 1.9% active; Potency, µM (doses to about 57.5 µM), for inactives: at the top dose activity change, negative = active; purified B. subtilis ClpP, FRET peptide cleavage, 20 min; AID 651965, 2013; active = well fitted falling curve with a large enough effect; inconclusive = small, poorly fitted or top-dose-only effect; inactive = no such curve, though single readings can be large or run the other way; note: potency is the fitted concentration of half-maximal effect; the source files actives as falling curves though it sought activators and does not explain the sign; nearly all actives have a fitted effect of over 65% in size
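Buffer: 100 mM Tris/HCl pH8, 100 mM KCl, 0.05% low protease BSA, 2.5% glycerol, 0.01% Tween-20. ClpP 10 microg/mL final; 20 min RT; delta FRET normalized to ADEP and DMSO controls.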
Chronic BCR inh: chronic active BCR signaling inhibition; ABC-DLBCL IkBa-CBG/CBR reporter, luminescence ratio, 4 h; Potency, µM (doses to about 46.1 µM), without a hit: at the top dose activity change, negative = inhibition, most hits filed as inhibitors; 340,000 tested, 0.05% active; AID 493014; active = well fitted inhibition curve with a large enough effect in the signal ratio, with a control signal flat, not every such curve was filed as active; inconclusive = small, poorly fitted or top-dose-only effect, or effect the other way, or a change in a side signal; the % refers to the signal ratio;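 note: potency is the fitted concentration of half-maximal effect; plate controls were basal doxycycline-induced cells for no effect and cells given 10 µM MG132 for full effect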
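Doxycycline induced both beetle luciferases in TMD8 lymphoma cells; IKK-driven degradation limits the IkappaBalpha-fused green signal, while red luminescence normalises for cell number and nonspecific effects. Compounds tested up to 46 uM, 4 hrs.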
KCNH2 3.1 inh: inhibitors of human KCNH2 3.1 potassium channel isoform | U2OS KCNH2 3.1, thallium flux FluxOr; stronger effect = lower value | activity change, % (tested at about 1.8 µM) | 340,000 tested, 0.95% active | AID 720553;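 active = maximum activity change below -70%; inconclusive = maximum activity change from -70% to -50%; inactive = maximum activity change above -50%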;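 note: thallium influx rate constant from kinetic fluorescence after stimulation buffer; % is set by controls: 0 for no effect and ±100 for the full control effect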
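We transduce U2OS cells with the mutant 3.1 virus, culture them overnight, load FluxOr with Red40 quencher for 45 min, then add stimulation buffer and read kinetically for 2 min to derive a normalized rate constant.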
ALOX12 inh: ALOX12 (human) lipoxygenase inhibition. Potency, µM (series often up to 108 µM), without a hit: top-dose activity change, negative = inhibition, actives largely listed as inhibitors. P18054. purified 12hLO, xylenol orange hydroperoxide absorbance. 580,000 tested, 1.1% active; active = well fitted inhibition curve with a large enough effect; inconclusive = small, poorly fitted or top-dose-only effect, or another doubt; inactive = no such curve, though single readings can be large or run the other way; note: potency is the fitted concentration of half-maximal effect; % is set by controls: 0 for no effect and ±100 for the full control effect
Target sequence (P18054 whole entry, looked up): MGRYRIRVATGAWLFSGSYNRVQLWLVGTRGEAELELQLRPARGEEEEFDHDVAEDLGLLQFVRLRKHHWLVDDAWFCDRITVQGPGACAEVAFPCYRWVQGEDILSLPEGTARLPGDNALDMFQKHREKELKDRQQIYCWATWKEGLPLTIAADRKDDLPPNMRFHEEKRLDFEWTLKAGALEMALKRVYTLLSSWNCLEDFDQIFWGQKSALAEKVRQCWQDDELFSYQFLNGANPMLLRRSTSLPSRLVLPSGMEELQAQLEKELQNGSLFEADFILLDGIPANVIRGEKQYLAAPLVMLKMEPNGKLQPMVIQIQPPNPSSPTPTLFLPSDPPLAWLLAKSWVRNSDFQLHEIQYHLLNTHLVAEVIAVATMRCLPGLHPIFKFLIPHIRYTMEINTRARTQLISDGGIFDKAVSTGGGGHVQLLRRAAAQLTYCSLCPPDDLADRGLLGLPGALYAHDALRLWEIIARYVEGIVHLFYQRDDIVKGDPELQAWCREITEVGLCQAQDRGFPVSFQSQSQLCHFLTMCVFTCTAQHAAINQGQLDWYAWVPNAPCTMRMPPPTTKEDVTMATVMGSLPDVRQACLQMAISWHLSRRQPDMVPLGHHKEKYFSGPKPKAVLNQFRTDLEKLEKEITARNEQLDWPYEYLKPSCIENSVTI
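Purified human 12hLO at 150 nM in 25 mM Hepes, 0.01% Triton X-100, pH 7.0, preincubated 15 min at room temperature with compound. Reaction started with 40 uM arachidonic acid, 30 min at room temperature. Hydroperoxide measured by Fe-xylenol orange, 573/405 nm absorbance ratio.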
KCNH2 WT inh: blocks the wildtype human KCNH2 potassium channel; AID 720551; 340,000 tested, 0.37% active; activity change, % at 1.84 µM; Q12809; U2OS, BacMam KCNH2, thallium flux FluxOr; stronger effect = lower value;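 active = maximum activity change below -70%; inconclusive = maximum activity change between -70% and -50%; inactive = maximum activity change above -50%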; note: % is set by controls: 0 for no effect and ±100 for the full control effect
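U2OS cells were transduced with wild-type KCNH2 virus (2.03 x 10^8 / mL) for 4 h at room temperature, then cultured overnight at 37 C. Thallium flux was read with FluxOr dye. Rate constants were normalized to DMSO controls.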
LDHA block: inhibitors of human lactate dehydrogenase A | AID 1347041 | purified LDHA, NADH/diaphorase-resazurin fluorescence; stronger effect = lower value | P00338 | 480,000 tested, 0.15% active | activity change, % (values are at about 110 or 230 µM); in the data active = activity change below about -30%; inconclusive = mostly about -25% to -30%;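 note: plate controls were DMSO wells for no effect and wells without enzyme for full effect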
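Enzyme activity of human lactate dehydrogenase 5 (2 nM; 0.06 mM NADH, 0.2 mM pyruvate, 5 min, RT) is measured via a resazurin/diaphorase fluorescence readout of residual NADH.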
The depositor's hits bear a star; ? = inconclusive; nt = no result shown; ! = not confirmed by another sample; [ ] = dose if it differs, or a comment.

SMILES | ClpP mod | Chronic BCR inh | KCNH2 3.1 inh | ALOX12 inh | KCNH2 WT inh | LDHA block
Brc1c(CSc2nc3ccccc3s2)nc2ncccn12 | 28.2µM* | -9.4% | 7.5 | -14.8% | 6.3 | -1.9
CCCCn1cnc2c([nH]c3ccccc32)c1=O | ? | -6.1% | -6.4 | -4.7% | 11.4 | -3.4
COc1ccc(CNCc2ccco2)cc1OC | nt | nt | nt | ? | nt | -5.2
O=C(CCc1cccs1)Nc1cccc(C(=O)N2CCCC2)c1 | nt | nt | nt | -21.9% | nt | -22.1
CCNC(=S)Nc1cc(-c2ccc(Cl)cc2)[nH]n1 | nt | 15.1% | 17.0 | 5.62µM* | 3.1 | -6.1
CNC(=O)c1[nH]cnc1C(=O)Nc1ccc(C)cc1 | 27.1% | ? | 7.5 | 0.0% | -1.9 | -6.7
CCOC(=O)C1(CCCc2ccccc2)CCN(Cc2cn(CC)nc2C)CC1 | nt | -1.1% | -92.9* | -3.0% | -16.6 | -15.1
Cc1nc2c(C(=O)NCc3ccco3)cnn2c(C)c1Cc1ccc(F)cc1Cl | 31.6µM* | 5.1% | -29.5 | -15.4% | -5.2 | -1.1
NS(=O)(=O)c1cccc(NC(=O)COC(=O)CCC(=O)c2cccs2)c1 | -0.5% | -1.7% | -70.9* | 187.0% | -2.5 | -5.4
CCOC(=O)c1c(C)oc(NC(=O)COc2ccc(Cl)cc2C)c1C#N | -4.9% | -2.8% | -75.0* | 29.1% | -2.2 | -1.5
C/C(=N\NC(=S)NCc1ccccc1)c1ccc2ccccc2c1 | -3.7% | 1.2% | -11.5 | 44.7µM* | -2.6 | -2.0
OCC1(CCc2ccccc2)CCN(Cc2c(F)ccc(F)c2F)CC1 | 2.9% | 3.0% | -1.6 | -5.7% | nt | 0.3
O=c1c(Cl)c(Nc2cccc(Cl)c2)cnn1-c1nc2ccccc2s1 | -1.9% | ? | -106.1* | -1.3% | -10.0 | 3.6
Cc1cc(O)ccc1N/C=C(\C#N)c1nc2ccccc2o1 | 17.8µM* | ? | -7.7 | -24.8% | -16.8 | 0.2
CC(=O)c1c(N2CCCC2)[nH]c(-c2ccccc2)nc1=S | 1.1% | 14.6% | -30.5 | 44.7µM* | -2.3 | -3.7
Cc1nc(C(=O)Nc2ccc(Cl)cc2Cl)nn1-c1cc(OC(C)C)c(Cl)cc1Cl | 28.2µM* | -1.4% | -8.0 | -4.6% | 2.0 | -4.9
Cc1ccc(CNC(=O)c2ccc(CSCc3ccc(C)cc3)o2)cc1 | -0.7% | -13.6% | nt | 11.2µM*! | nt | 18.2
CN(C)C(=O)c1c(NC(=O)c2ccco2)sc2c1CCCCC2 | 1.3% | -10.6% | 2.8 | ? | -7.3 | 1.4
CC(C)(C)C(=O)Nc1cccc(NC(=O)Cc2ccccc2Cl)c1 | nt | nt | nt | -2.1% | nt | 4.8
COc1ccccc1-c1ccccc1CN1CCC(C)(NC(C)=O)C1 (stereo not drawn) | nt | nt | nt | 2.3%[176 µM] | nt | nt
COc1ccc(C(=O)N2CCN(C)C(C)C2)cc1OC1CCN(C(C)=O)CC1 (stereo not drawn) | 0.5% | 0.8% | 6.9 | 458.2% | -9.8 | 1.2
CCCNc1c(NC(=O)Nc2ccccc2OCC)c(=O)oc2ccccc12 | nt | nt | nt | ? | nt | -30.0*
O=C(Nc1cccc(-c2cccc(F)c2)c1)C1CCN(C2CCC2)CC1 | 0.1% | ? | -91.0* | -22.1% | -97.1* | -12.9
c1ccc(Sc2cccc3ccccc23)c(CNC2=NCCN2)c1 | 3.16µM* | -13.3% | 3.2 | ? | -8.6 | -22.5
N#Cc1ccc(C23CC4CC(CC(C4)C2)C3)[nH]c1=O | 15.8µM* | -0.3% | -12.0 | 0.0% | -2.3 | -15.1
SMILES | ClpP mod | Chronic BCR inh | KCNH2 3.1 inh | ALOX12 inh | KCNH2 WT inh | LDHA block
CCc1ccc(-c2nc(SCC(=O)NCCOC)c(-c3ccc(C)cc3)[nH]2)cc1 | 28.2µM* | nt | nt | -9.8% | nt | -10.4
COc1ccc(C(=O)NC2CC2)cc1OC1CCN(Cc2cc(C)cc(C)c2)CC1 | -0.7% | -4.4% | nt | -4.6% | -9.2 | -6.0
Cc1ccc(NC(=O)CSc2n[nH]c(=O)c3cc(-c4ccco4)nn23)cc1C | nt | nt | nt | ? | nt | -1.5
Cc1oc(-c2ccc(Cl)cc2)nc1CN1CCC(C(=O)N2CCc3ccccc3C2)CC1 | -3.6% | 11.8% | -78.2* | nt | ? | -5.9
Cc1cccc(NC2=CC(=O)OC(C)C2)c1 (stereo not drawn) | 28.2µM* | -6.6% | -12.8 | 0.0% | -5.7 | -8.7
COc1ccc([C@@H]2[C@@H]3C(=O)N(C(C)(C)C)C(=O)[C@@H]3[C@]3(Cc4ccccc4)C(=O)N(c4cccc(F)c4)C(=O)N23)cc1 | 2.2% | 0.6% | -73.8* | 1.3% | 4.7 | 0.6
O=C(NCCCl)c1ccc(OCc2ccccc2)cc1Cl | 2.6% | ? | -112.8* | ? | -2.6 | 0.6
O=C(O)CC(C(=O)OCC(F)(F)C(F)F)N1CCOCC1 (stereo not drawn) | nt | nt | nt | ? | nt | 2.4
CCOC(=O)C1=C(CNc2ccc(C)c(Cl)c2)NC(=O)NC1c1ccc(Cl)cc1 (stereo not drawn) | nt | nt | nt | 8.91µM* | nt | -3.1
CCOc1cc2cc(C(=O)c3cc(C)ccc3O)cnc2cc1OC | nt | nt | nt | ? | nt | 45.1
O=C(O)c1ccc2c3c(cccc13)C(=O)N(c1ccccc1)C2=O | nt | -1.3% | -103.7* | -27.6% | -0.7 | 3.2
Cc1cc(C(=O)N2CC(F)(F)C[C@H]2c2nnc(C)o2)on1 | nt | nt | nt | 31.0% | nt | nt
N#Cc1ccccc1CNc1ccc(F)c(F)c1F | nt | nt | nt | -18.9% | nt | 7.5
O=C(O)c1nn(CC(=O)N2CCCCCC2)c(=O)c2ccccc12 | 28.2µM* | 1.3% | 4.2 | 0.9% | 8.7 | -7.3
Cc1ccc(-c2cc(C(=O)Nc3c(C)n(C)n(-c4ccccc4)c3=O)no2)cc1C | nt | nt | nt | 10.1% | nt | 12.3
CNC(=O)c1ccccc1OCc1coc(-c2ccccc2)n1 | nt | nt | nt | 7.5% | nt | -19.8
CN1CCN(CC(=O)Nc2ccccc2Sc2ccccc2)CC1 | nt | -18.1% | -10.0 | ? | 10.4 | -33.3*
CN1C=CC2=C(C#N)C(N)C(C#N)(C#N)C(c3ccccc3)C2C1 (stereo not drawn) | 28.2µM* | 2.9% | 2.7 | -14.7% | -19.6 | 14.0
Cc1cnc(NC(=O)C2CC(=O)N(c3ccc4c(c3)OCCO4)C2)s1 (stereo not drawn) | 28.2µM* | 7.2% | -7.1 | -10.3% | 10.7 | 1.9
Cc1cccc(C2CC3(CC(C)(C)NC(=S)N3)Oc3cc(O)ccc32)c1 (stereo not drawn) | nt | ? | -9.2 | 39.8µM* | -17.5 | -0.3
